# Measured values reported in the supplement of paper PMC10849652.
# The full data set covers some 7,900 targets. This sample favours those with a hit. About 0.6% of all pairs of compound and target were hits. Values without a mark were called inactive.
# Experiments:
# Assay in all cases: log2 fold change, soluble protein after heating vs DMSO (PISA); higher = thermal stabilisation; K562 cells, 10 uM, 30 min; active = over 0.2 and 3.5 SD of the protein, either way, in both replicates (recomputed)
# bafetinib = compound: Cc1ccc(NC(=O)c2ccc(CN3CC[C@H](N(C)C)C3)c(C(F)(F)F)c2)cc1Nc1nccc(-c2cncnc2)n1 [bafetinib]
# Summary of the method: (§1)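 K562 cells at 2×10^6 cells/mL were given 10 μM compound for 30 min. Aliquots then went through 3 min of heating across 48°C-58°C, were pooled, and were extracted in PBS with 0.5% NP-40 at 4°C, and the supernatant after 21,000xg for 90 min was quantified by TMTpro 16plex LC-MS/MS with channel sums equalised. Thermal stability relative to control samples, from duplicates, is given as log2 fold change.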
# nilotinib = compound: Cc1cn(-c2cc(NC(=O)c3ccc(C)c(Nc4nccc(-c5cccnc5)n4)c3)cc(C(F)(F)F)c2)cn1 [nilotinib]
# Summary of the method: as §1
# [1] = compound: Cc1nc(Nc2n[nH]c3c2CN(C(=O)N[C@H](CN(C)C)c2ccccc2)C3(C)C)c2sccc2n1
# Summary of the method: as §1
# dasatinib = compound: Cc1nc(Nc2ncc(C(=O)Nc3c(C)cccc3Cl)s2)cc(N2CCN(CCO)CC2)n1 [dasatinib]
# Summary of the method: as §1
# [2] = compound: Cc1ncc(-c2ccnc(Nc3ccc(S(C)(=O)=O)cc3)n2)n1C(C)C
# Summary of the method: as §1
# [3] = compound: Cn1cc(-c2ccc3c(c2)CCN3C(=O)Cc2cccc(C(F)(F)F)c2)c2c(N)ncnc21
# Summary of the method: as §1
# tipifarnib = compound: Cn1cncc1[C@@](N)(c1ccc(Cl)cc1)c1ccc2c(c1)c(-c1cccc(Cl)c1)cc(=O)n2C [tipifarnib]
# Summary of the method: as §1
# mubritinib = compound: FC(F)(F)c1ccc(/C=C/c2nc(COc3ccc(CCCCn4ccnn4)cc3)co2)cc1 [mubritinib]
# Summary of the method: as §1
# [4] = compound: NC(=O)c1cnc(N[C@@H]2CCCC[C@@H]2N)nc1Nc1cccc(-n2nccn2)c1
# Summary of the method: as §1
# [5] = compound: NC1(c2ccc(-c3nc4ccn5c(=O)[nH]nc5c4cc3-c3ccccc3)cc2)CCC1
# Summary of the method: as §1
# citarinostat = compound: O=C(CCCCCCNC(=O)c1cnc(N(c2ccccc2)c2ccccc2Cl)nc1)NO [citarinostat]
# Summary of the method: as §1
# silmitasertib = compound: O=C(O)c1ccc2c(c1)nc(Nc1cccc(Cl)c1)c1ccncc12 [silmitasertib]
# Summary of the method: as §1
# [6] = compound: c1cc(OCCN2CCCCC2)cc(-c2n[nH]c3ccc(-c4nnc[nH]4)cc23)c1
# Summary of the method: as §1
# [7] = compound: NC(=O)Nc1cc(-c2cccc(F)c2)sc1C(=O)N[C@H]1CCCNC1
# Summary of the method: as §1
# [8] = compound: NCC(=O)Nc1ccc(-n2nc(C(F)(F)F)cc2-c2ccc3c(ccc4ccccc43)c2)cc1
# Summary of the method: as §1
# entinostat = compound: Nc1ccccc1NC(=O)c1ccc(CNC(=O)OCc2cccnc2)cc1 [entinostat]
# Summary of the method: as §1
# [9] = compound: Cc1cccc(CC(=O)N2CCc3c2ccc(-c2cn(C)c4ncnc(N)c24)c3F)n1
# Summary of the method: as §1
# [10] = compound: Cn1cc(-c2ccc3nnc(C(F)(F)c4ccc5ncccc5c4)n3n2)cn1
# Summary of the method: as §1
# vorinostat = compound: O=C(CCCCCCC(=O)Nc1ccccc1)NO [vorinostat]
# Summary of the method: as §1
# [11] = compound: O=C1NC(=O)C(c2cnc3ccccn23)=C1c1cn2c3c(cc(F)cc13)CN(C(=O)N1CCCCC1)CC2
# Summary of the method: as §1
# Chain of UniProt P98171 (P98171 whole entry, looked up): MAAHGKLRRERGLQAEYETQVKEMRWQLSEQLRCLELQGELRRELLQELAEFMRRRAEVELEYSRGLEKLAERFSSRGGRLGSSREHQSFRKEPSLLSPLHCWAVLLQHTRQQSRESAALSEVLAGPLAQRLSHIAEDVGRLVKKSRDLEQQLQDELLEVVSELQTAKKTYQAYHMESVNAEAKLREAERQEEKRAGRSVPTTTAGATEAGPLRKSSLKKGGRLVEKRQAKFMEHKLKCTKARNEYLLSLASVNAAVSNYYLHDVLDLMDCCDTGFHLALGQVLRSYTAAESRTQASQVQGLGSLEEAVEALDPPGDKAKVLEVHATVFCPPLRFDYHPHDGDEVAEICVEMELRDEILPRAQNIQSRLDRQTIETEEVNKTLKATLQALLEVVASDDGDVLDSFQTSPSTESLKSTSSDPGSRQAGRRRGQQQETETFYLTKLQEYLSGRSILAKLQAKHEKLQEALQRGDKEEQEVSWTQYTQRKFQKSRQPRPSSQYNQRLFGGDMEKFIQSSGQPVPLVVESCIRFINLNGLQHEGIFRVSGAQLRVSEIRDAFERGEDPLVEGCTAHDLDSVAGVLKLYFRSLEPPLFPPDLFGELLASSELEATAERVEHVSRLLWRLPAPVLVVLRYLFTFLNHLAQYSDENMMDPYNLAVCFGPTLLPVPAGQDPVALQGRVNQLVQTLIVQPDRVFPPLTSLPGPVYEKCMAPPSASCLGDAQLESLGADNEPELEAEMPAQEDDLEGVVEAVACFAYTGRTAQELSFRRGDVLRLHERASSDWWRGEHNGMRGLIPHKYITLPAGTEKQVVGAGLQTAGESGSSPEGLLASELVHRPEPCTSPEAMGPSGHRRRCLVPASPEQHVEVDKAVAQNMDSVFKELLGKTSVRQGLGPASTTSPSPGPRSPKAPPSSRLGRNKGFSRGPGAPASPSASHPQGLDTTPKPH
# Chain of UniProt Q9Y587 (Q9Y587 whole entry, looked up): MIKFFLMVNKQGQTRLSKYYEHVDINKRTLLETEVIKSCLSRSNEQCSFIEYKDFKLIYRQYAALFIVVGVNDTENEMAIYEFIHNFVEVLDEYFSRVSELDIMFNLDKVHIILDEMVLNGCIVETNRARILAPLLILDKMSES
# Chain of UniProt Q9BUT1 (Q9BUT1 whole entry, looked up): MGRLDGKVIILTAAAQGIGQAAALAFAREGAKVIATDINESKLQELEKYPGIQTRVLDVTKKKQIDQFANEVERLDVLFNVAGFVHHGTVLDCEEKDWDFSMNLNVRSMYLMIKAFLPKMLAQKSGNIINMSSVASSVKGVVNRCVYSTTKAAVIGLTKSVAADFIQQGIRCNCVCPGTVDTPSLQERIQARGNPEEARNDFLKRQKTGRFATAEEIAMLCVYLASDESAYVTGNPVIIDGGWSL
# Chain of UniProt Q8IXM2 (Q8IXM2 whole entry, looked up): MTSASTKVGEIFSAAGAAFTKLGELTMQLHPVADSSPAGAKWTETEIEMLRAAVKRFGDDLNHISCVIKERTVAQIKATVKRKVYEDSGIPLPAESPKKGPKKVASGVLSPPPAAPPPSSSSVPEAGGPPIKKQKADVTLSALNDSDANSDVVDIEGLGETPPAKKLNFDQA
# Chain of UniProt P55196 (P55196 whole entry, looked up): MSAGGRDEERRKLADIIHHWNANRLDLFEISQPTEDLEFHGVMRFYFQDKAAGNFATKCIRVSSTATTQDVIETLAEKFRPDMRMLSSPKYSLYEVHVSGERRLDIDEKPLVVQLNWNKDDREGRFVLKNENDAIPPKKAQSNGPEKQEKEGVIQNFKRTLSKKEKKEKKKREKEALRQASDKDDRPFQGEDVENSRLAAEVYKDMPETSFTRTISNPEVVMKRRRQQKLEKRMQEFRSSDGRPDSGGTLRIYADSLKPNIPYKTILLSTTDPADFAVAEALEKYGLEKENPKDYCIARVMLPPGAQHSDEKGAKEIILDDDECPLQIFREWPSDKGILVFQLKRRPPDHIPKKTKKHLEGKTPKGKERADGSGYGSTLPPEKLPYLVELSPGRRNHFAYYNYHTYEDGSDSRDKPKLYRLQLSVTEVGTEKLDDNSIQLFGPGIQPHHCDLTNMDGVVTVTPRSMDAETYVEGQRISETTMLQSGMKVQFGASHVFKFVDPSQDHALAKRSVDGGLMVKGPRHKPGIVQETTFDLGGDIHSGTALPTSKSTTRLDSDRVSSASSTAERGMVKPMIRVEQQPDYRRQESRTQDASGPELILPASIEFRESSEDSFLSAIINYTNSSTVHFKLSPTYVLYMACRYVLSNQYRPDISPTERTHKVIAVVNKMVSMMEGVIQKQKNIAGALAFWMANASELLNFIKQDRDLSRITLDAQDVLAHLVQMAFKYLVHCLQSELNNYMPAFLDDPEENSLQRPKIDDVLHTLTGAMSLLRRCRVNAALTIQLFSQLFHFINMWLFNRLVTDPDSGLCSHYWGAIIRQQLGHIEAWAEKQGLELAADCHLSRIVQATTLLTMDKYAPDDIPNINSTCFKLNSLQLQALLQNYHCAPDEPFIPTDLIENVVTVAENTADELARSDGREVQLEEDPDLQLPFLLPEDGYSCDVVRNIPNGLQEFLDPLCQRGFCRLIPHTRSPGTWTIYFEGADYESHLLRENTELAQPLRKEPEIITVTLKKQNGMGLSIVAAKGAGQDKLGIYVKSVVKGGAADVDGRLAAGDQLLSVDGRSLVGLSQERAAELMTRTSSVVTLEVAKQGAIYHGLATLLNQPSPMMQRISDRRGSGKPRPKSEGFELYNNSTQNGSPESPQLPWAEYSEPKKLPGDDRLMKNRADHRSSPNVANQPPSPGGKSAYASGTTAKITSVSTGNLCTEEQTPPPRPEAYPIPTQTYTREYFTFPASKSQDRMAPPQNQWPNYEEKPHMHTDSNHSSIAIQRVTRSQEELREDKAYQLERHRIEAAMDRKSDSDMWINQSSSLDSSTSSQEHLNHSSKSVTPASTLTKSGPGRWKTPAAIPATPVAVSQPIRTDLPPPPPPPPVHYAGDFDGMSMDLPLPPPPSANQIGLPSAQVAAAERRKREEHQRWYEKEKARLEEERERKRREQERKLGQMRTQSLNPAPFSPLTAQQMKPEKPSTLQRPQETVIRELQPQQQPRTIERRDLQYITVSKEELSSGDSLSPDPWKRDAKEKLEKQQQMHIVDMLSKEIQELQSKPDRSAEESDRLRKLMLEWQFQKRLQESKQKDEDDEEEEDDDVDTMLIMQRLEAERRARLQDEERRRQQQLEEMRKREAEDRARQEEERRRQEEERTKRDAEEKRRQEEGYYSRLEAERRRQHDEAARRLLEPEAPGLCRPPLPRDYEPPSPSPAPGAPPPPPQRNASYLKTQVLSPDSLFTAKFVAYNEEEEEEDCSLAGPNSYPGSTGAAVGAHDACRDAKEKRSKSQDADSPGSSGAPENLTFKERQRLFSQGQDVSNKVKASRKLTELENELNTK
# Chain of UniProt Q9H7T9 (Q9H7T9 whole entry, looked up): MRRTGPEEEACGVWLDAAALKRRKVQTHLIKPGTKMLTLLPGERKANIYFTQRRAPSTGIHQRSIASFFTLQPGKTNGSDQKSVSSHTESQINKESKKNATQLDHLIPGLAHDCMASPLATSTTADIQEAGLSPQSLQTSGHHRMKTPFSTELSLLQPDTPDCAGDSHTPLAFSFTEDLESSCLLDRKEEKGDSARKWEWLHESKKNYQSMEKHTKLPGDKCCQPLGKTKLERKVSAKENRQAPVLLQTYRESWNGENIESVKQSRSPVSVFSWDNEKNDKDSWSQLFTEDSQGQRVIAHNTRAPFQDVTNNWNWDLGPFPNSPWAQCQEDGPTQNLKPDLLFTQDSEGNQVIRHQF
# Chain of UniProt P35612 (P35612 whole entry, looked up): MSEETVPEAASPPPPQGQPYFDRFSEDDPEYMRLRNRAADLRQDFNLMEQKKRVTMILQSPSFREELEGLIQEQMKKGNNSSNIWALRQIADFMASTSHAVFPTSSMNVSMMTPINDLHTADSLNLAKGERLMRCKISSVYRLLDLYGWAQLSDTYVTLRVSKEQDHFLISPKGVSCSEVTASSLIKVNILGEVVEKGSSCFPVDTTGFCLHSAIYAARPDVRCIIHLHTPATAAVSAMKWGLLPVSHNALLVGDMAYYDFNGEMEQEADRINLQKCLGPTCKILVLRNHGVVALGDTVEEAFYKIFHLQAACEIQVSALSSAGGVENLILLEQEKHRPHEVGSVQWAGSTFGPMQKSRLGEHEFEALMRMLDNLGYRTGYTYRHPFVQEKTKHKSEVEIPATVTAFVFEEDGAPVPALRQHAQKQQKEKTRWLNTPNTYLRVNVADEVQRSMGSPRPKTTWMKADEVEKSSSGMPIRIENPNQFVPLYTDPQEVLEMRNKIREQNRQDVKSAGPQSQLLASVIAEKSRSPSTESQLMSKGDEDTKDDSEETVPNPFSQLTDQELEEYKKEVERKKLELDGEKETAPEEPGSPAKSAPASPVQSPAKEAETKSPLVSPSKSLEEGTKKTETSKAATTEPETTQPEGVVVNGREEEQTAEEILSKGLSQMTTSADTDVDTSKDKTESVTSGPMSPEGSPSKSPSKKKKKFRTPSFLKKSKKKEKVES
# Chain of UniProt Q9HC16 (Q9HC16 whole entry, looked up): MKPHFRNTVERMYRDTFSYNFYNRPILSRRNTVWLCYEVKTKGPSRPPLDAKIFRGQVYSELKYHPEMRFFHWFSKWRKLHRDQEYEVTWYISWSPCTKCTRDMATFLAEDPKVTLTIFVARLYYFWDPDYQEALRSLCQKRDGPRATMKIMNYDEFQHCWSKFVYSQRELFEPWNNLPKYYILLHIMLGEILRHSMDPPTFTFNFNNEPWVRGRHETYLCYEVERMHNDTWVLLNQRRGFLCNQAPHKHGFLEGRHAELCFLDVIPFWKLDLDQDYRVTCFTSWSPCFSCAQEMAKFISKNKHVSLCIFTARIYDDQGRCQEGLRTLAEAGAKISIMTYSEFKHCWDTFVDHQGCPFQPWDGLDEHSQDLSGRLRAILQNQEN
Target,log2 fold change (bafetinib),log2 fold change (nilotinib),log2 fold change [1],log2 fold change (dasatinib),log2 fold change [2],log2 fold change [3],log2 fold change (tipifarnib),log2 fold change (mubritinib),log2 fold change [4],log2 fold change [5],log2 fold change (citarinostat),log2 fold change (silmitasertib),log2 fold change [6],log2 fold change [7],log2 fold change [8],log2 fold change (entinostat),log2 fold change [9],log2 fold change [10],log2 fold change (vorinostat),log2 fold change [11]
AARSD1 (UniProt Q9BTE6),0.142,0.029,-0.078,-0.606,-0.012,0.121,-0.19,0.066,-0.066,-0.048,0.144,0.137,0.066,,,,,,,
AUNIP isoform 2 (UniProt Q9H7T9),,,,-0.284,,-0.006,-0.844 (active),,-0.037,,,,,-0.194,0.073,0.003,,,,
ABCA3 (UniProt Q99758),0.164,,,-0.027,,-0.022,0.058,,-0.001,,0.021,,0,0.021,-0.196,-0.064,-0.053,0.019,0.02,0.134
AUH (UniProt Q13825),-0.102,,,0.145,,-0.072,-0.011,0.048,0.011,-0.023,-0.103,-0.061,0.003,,0.103,,0.024,0.007,0.018,
ADD1 isoform 4 (UniProt P35611),-0.034,,,,,0.114,,,,,,,,,,,0.033,,0.05,0.027
ADD2 isoform 9 (UniProt P35612),0.021,,,,,,0.149,-0.125,,-1.2 (active),,-0.225,,0,,-0.052,,-0.002,,
ANGEL1 (UniProt Q9UNK9),0.015,,,,,,,,,,,,,,-0.004,,,-0.063,,
ALDH2 isoform 2 (UniProt P05091),-0.029,,,,,,0.015,,-0.389,,-0.055,,-0.36,-0.345,-0.351,-0.14,-0.124,0.244,0.083,0.051
BRD2 isoform 2 (UniProt P25440),0.136,,,-0.32,,0.11,-0.171,,-0.209,,,,,-0.01,-0.112,-0.159,0.476,,-0.214,
BAP18 isoform 3 (UniProt Q8IXM2),,,,,,,,0.117,,-0.042,,-0.119,,,,,-0.182,,0.192,
ARHGAP4 isoform 2 (UniProt P98171),0.709 (active),-0.137,0.436,-0.097,-0.174,-0.06,0.161,-0.164,-0.079,0.021,0.047,-0.043,-0.097,0.197,-0.036,0.081,,-0.046,,
AFDN isoform 1 (UniProt P55196),-0.053,,,-0.152,,-0.027,,0.031,0.048,-0.043,0.079,0.002,-0.141,-0.016,-0.031,0.047,-0.077,0.07,-0.033,-0.054
ACTR3B (UniProt Q9P1U1),,0.036,-0.082,,-0.001,,0.129,,,,,,,,-0.217,,0.035,-0.051,-0.067,
ALKBH4 (UniProt Q9NXW9),0.038,,,0,,-0.022,-0.001,-0.122,-0.051,-0.427 (active),0.079,0.165,-0.014,-0.009,0.097,-0.058,0.087,0.017,-0.031,0
AP2M1 (UniProt C9JTK4),-0.174,-0.02,0.212,0.029,-0.161,-0.17,,0.08,-0.149,-0.111,-0.132,0.116,0.024,-0.07,-0.261,0.043,,,,-0.267
ACVR1 (UniProt Q04771),,,,0.041,,0.029,-0.006,-0.124,0.074,0,0.07,0.046,0.027,0.044,0.089,0.137,-0.068,,-0.255,-0.069
ARMC8 isoform 6 (UniProt Q8IUR7),-0.012,-0.034,-0.079,,-0.052,,,,-0.023,,,,,,0.025,,,,,
AGAP3 isoform 4 (UniProt Q96P47),-0.144,0.138,-0.016,,-0.049,-0.077,-0.012,-0.156,-0.128,-0.001,-0.063,-0.019,-0.18,0.034,,0.021,,-0.082,,0.127
BRAF (UniProt P15056),0.067,,-0.099,,-0.014,0.03,-0.034,-0.059,-0.079,,-0.002,0.024,-0.067,-0.102,-0.046,0.009,0.019,0.01,0.012,-0.007
BRD8 isoform 2 (UniProt Q9H0E9),-0.057,,,-0.136,,-0.022,-0.038,,-0.205,,-0.019,,-0.09,-0.016,-0.13,0.039,0.064,-0.038,-0.092,0.102
APOBEC3G (UniProt Q9HC16),-0.016,0.028,0.079,0.075,0.028,,-0.012,0.03,0.149,0.061,0.125,0.116,-0.013,0.046,-0.027,0.026,,-0.042,,0.202
"BRAF, A0A2R8Y8E0",,-0.419,0.112,,-0.236,,,0.113,0.214,-0.31,,-0.064,,,,,,0.052,,
BDH2 (UniProt Q9BUT1),0.114,,,0.031,,0.063,0.017,0.274,-0.086,-0.042,,0.076,,-0.091,0.009,0.025,0.069,-0.032,-0.03,
AP4S1 (UniProt Q9Y587),0.068,-0.015,-0.016,-0.036,0.072,-0.103,0.076,-0.013,0.039,-0.11,0.054,-0.005,0.015,-0.014,0.019,0.062,,,,-0.092
